# Compound activity: PubChem, several laboratories
# Shown are actives, neighbours in structure and some others; about 0.5% of the full set was active somewhere.
# CatB block – human cathepsin B inhibitors, primary screen, biochemical, fluorogenic substrate | P07858 | purified cathepsin B, fluorescence | inhibition, %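 (tested at 10 µM)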 | 63,000 tested, 0.1% active; in the data active = inhibition above about 21%
# Cdc25B inh – inhibitors of Cdc25B phosphatase catalytic domain, primary screen, biochemical, OMFP fluorescence. AID 368, 2006. inhibition, %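 (compounds tested at 10 µM final in the well)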. 65,000 tested, 0.1% active. M-phase inducer phosphatase 2 (Homo sapiens), P30305. recombinant Cdc25B, OMFP fluorescence Ex485/Em525; in the data active = inhibition above about 50%
# Target sequence (P30305 whole entry, looked up, the tested form may be a part): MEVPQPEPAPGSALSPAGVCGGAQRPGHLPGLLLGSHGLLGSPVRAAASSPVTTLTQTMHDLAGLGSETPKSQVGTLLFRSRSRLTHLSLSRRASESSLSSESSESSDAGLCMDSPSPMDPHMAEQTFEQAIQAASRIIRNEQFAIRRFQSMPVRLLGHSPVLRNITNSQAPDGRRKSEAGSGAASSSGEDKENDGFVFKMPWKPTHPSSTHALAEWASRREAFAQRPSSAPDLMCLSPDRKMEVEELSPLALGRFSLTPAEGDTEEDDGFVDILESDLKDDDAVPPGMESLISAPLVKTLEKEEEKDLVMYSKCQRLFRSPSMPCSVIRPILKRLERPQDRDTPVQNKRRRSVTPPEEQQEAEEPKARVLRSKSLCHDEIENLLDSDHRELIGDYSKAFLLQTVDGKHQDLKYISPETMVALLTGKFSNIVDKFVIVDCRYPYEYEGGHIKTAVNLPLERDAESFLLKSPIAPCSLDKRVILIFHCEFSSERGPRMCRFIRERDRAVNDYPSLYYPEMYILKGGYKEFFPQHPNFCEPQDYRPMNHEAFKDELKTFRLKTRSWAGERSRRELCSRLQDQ
# MKP-1 inh – MKP-1 phosphatase inhibitors, primary screen, biochemical, in vitro; recombinant MKP-1, OMFP hydrolysis fluorescence; inhibition, %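 (compounds tested at a single concentration somewhere between 10 and 100 µM)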; 65,000 tested, 0.15% active;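 active = inhibition above about 50%, limit read from the data; inconclusive = inhibition over screen mean plus 3 SD, below that limit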
# CatL inh – inhibitors of human cathepsin L, biochemical; Procathepsin L (Homo sapiens), P07711; AID 460, 2006; 58,000 tested, 0.17% active; purified cathepsin L, fluorogenic substrate, fluorescence; inhibition, %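 (tested at 10 µM)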; in the data active = inhibition above about 45%
# CatS block – inhibitors of human cathepsin S, biochemical, compound mixtures. inhibition, %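 (tested at 5 µM per compound within 10-compound mixtures)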. 62,000 tested, 0.06% active. recombinant cathepsin S, AMC dipeptide fluorescence, pooled mixtures. AID 501, 2006. P25774; in the data active = inhibition above about 32%, passing the limit was not always enough; inconclusive = no clear call, values can overlap the other calls
# CatB mix inh – cathepsin B inhibitors from pooled compounds, primary screen, biochemical, compound mixtures, AMC fluorescence. P07858. Purified cathepsin B, AMC dipeptide fluorescence. AID 488, 2006. inhibition, %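 (ten-compound pools at 5 µM per compound and 50 µM total)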. 62,000 tested, 0.06% active; in the data active = inhibition above about 22%, passing the limit was not always enough; inconclusive = no clear call, values can overlap the other calls
# Redox 05 DTT – redox cycling H2O2 generation, 0.5 mM DTT, dose response, artefact control, biochemical, Cdc25B catalytic domain; AID 682, 2007; cell-free redox cycling H2O2 generation; EC50, µM; 30 tested, 50% active; shares compounds with Cdc25B inh; in the data active = EC50 below about 30 µM
# Redox H2O2 1DTT – redox cycling H2O2 generation, 1 mM DTT, dose response, artefact control, biochemical, 1.0 mM DTT, Cdc25B catalytic domain; 30 tested, under 10 active; cell-free redox cycling H2O2 generation; shares compounds with Cdc25B inh; EC50, µM; AID 683, 2007; in the data active = EC50 below about 50 µM
# Redox cycler – redox cycling hydrogen peroxide production, dose response, artefact control, biochemical, probe assessment; shares compounds with MKP-1 inh; Redox cycling H2O2 generation, DTT, phenol red/HRP; EC50, µM; 60 tested, under 10 active; AID 672, 2007; call rule not given here
# Hits are given with their value; – = inactive; ? = inconclusive; · = not tested or not shown.
SMILES,CatB block,Cdc25B inh,MKP-1 inh,CatL inh,CatS block,CatB mix inh,others
Cc1cc(C)c2c(n1)sc1c(N3CCN(CCO)CC3)ncnc12,–,–,–,–,–,–,
CCN(CC)CCCNC(=O)c1cc2c(=O)n(C)c3ccccc3c2n1C,–,–,–,–,?,–,
CC1CCN(c2nc(-c3ccco3)c3c(c2C#N)CC(C)(C)OC3)CC1,–,–,–,·,–,–,
COc1ccccc1-c1cc(C(F)(F)F)nc(N2CCN(c3ccccc3)CC2)n1,–,–,–,105,–,–,
CCOC(=O)N1CC=C2C(C#N)=C(N)C(C#N)(C#N)[C@H](c3ccc(OCC)c(OCC)c3)[C@H]2C1,–,–,–,–,–,–,
Cc1ccc(NC(=O)COC(=O)c2ccc3c(c2)NC(=O)C2CCCN32)cc1C (stereo not drawn),–,–,54,–,–,–,
CCCc1nc(SCC(=O)N2CCC(Cc3ccccc3)CC2)c2c(=O)n(C)c(=O)n(C)c2n1,–,–,–,–,–,–,
Cc1ccccc1S(=O)(=O)NC1OC(=O)C(Cl)=C1Cl (stereo not drawn),–,–,–,–,–,–,
O=C(CSc1nnc(-c2ccco2)c(-c2ccco2)n1)Nc1ccccc1,57,–,–,–,–,?,
O=C(c1cncc(Br)c1)N1CCN(c2ccc(N3CCOCC3)nn2)CC1,52,–,–,–,–,–,
CN(C)/C=C1\C(=O)c2ccc(N(C)C)nc2CC1c1ccccc1 (stereo not drawn),–,–,–,–,–,–,
C=CCn1c(=O)/c(=C/c2cc(OC)c(OC)c(OC)c2)s/c1=C(/C#N)c1nc2ccccc2n1C,–,–,–,–,–,–,
O=c1[nH]cnc2[nH]ncc12,·,–,74,·,·,·,
Cc1ccc(NC(=O)COC(=O)Cn2c(C)csc2=O)cc1C,–,–,–,–,–,–,
COC(=O)Sc1nc(N2CCOCC2)c2c(c1C#N)CC(C)(C)OC2,47,–,–,–,·,·,
N#Cc1c(N2CCCC2)nc(N)c2c(N)nc(N3CCCC3)cc12,45,101,76,–,59,77,Redox 05 DTT=13;Redox H2O2 1DTT=27;Redox cycler=–
COc1ccc(N2CCN(S(=O)(=O)/C=C/c3ccccc3)CC2)cc1,–,–,–,–,–,–,
C=CS(=O)(=O)c1ccc(Oc2ccc(S(=O)(=O)C=C)cc2)cc1,–,–,–,–,39,–,
Cc1occc1C(=O)NC(C)C1CCCO1 (stereo not drawn),–,–,–,–,–,–,
Cc1onc(-c2ccccc2Cl)c1C(=O)Nc1ccc(-n2nncc2C(C)(C)C)cc1,–,66,–,–,–,–,
CC(=O)NC(=O)NC1OC(=O)C(Cl)=C1Cl (stereo not drawn),21,–,–,–,–,?,
Cc1cc(C)n(-c2nc3c(c(=O)n(C)c(=O)n3C)n2Cc2cccc(Br)c2)n1,–,–,–,–,–,–,
O=C1Cc2ccccc2C(=O)N1CCc1ccccc1,–,59,–,·,?,–,Redox 05 DTT=–;Redox H2O2 1DTT=–
O=C(O)C1Nc2c(O)cccc2C2C=CCC12 (stereo not drawn),–,56,–,–,–,–,Redox 05 DTT=–;Redox H2O2 1DTT=–
COc1cccc(OCC(=O)Nc2c(C(=O)Nc3ccc(OC)cc3OC)oc3ccccc23)c1,–,–,–,–,–,–,
SMILES,CatB block,Cdc25B inh,MKP-1 inh,CatL inh,CatS block,CatB mix inh,others
O=C(OC1CCCCC1)c1ccc2c(c1)C1C=CCC1C(C(=O)O)N2 (stereo not drawn),–,63,52,–,–,–,Redox 05 DTT=–;Redox H2O2 1DTT=–;Redox cycler=–
CCCCOc1ccc(C2C3CN(C(=O)OCC)CC=C3C(C#N)=C(N)C2(C#N)C#N)cc1OC (stereo not drawn),–,–,–,60,–,–,
Cc1ccc(CCP(=O)(O)CN2CCCCC2)cn1,–,–,–,–,–,–,
Cc1[nH]c2ccc(Br)cc2c(=O)c1CN1CCCCC1,–,–,–,–,–,–,
O=C1CC(NCc2ccco2)C(=O)N1CCc1ccccc1 (stereo not drawn),–,53,–,–,–,–,
CCOC(=O)c1ccccc1NC(=O)Cn1c(-c2nonc2N)nc2ccccc21,59,–,–,–,–,–,
CCOc1ccc2noc3c2c1C(=O)c1ccccc1-3,·,92,65,·,–,–,Redox 05 DTT=–;Redox H2O2 1DTT=–;Redox cycler=–
CC(C)OC(=O)c1cccnc1SCc1cc(=O)n2ccccc2n1,–,–,–,–,–,–,
CC(C)(C)OC(=O)N[C@@H](Cc1ccccc1)c1nnc(S(=O)(=O)Cc2cccc(F)c2)o1,–,–,–,–,–,–,
O=c1[nH]c(Nc2ccccc2)cc2ccccc12,–,85,–,–,·,–,Redox 05 DTT=–;Redox H2O2 1DTT=–
CN1CCN(C(=O)c2ccc3c(c2)N(Cc2ccc(Cl)cc2)C(=O)c2ccccc2S3=O)CC1 (stereo not drawn),–,–,–,–,–,–,
CCc1nc(N)c(C#N)c(-c2ccccc2OC)c1C,–,–,–,–,–,–,
CC(=O)N(Cc1ccc2c(c1)OCO2)C1CC(=O)N(CCc2ccccc2)C1=O (stereo not drawn),–,–,–,–,–,–,
NS(=O)(=O)c1ccc(NC(=O)c2ccccc2C(=O)N2CCCCC2)cc1,–,–,–,–,–,–,
CCOC(=O)C1=C(C)NC(C)=C(C(=O)OC)C1c1cccc(Cl)c1Cl (stereo not drawn),34,–,–,–,–,–,
Cc1cccc(-n2c(CCCN3C(=O)c4ccccc4C3=O)nc3ccccc3c2=O)n1,–,–,–,–,–,–,
CCCCN(CC)CCNC(=O)c1cc2c(=O)n(C)c3ccccc3c2n1C,–,–,–,–,57,–,
O=C(NC1(O)C(=O)c2ccccc2C1=O)c1ccccc1,–,96,62,–,–,–,Redox 05 DTT=29;Redox H2O2 1DTT=–;Redox cycler=–
Cc1ccc(S(=O)(=O)NC(CC(=O)N2CCc3ccccc32)c2ccco2)cc1 (stereo not drawn),–,–,–,–,–,–,
Cc1[nH]c2c(Cl)cccc2c(=O)c1CN1CCCC1,–,63,–,–,–,–,
CC(C)C[C@H](N)c1nnc(S(=O)(=O)Cc2cccc(F)c2)o1,–,–,–,46,–,–,
O=C(CSc1nc2c(cnn2-c2ccccc2)c(=O)[nH]1)c1ccc(Cl)cc1,–,–,56,·,–,–,
CC1(C)Cc2c(C#N)c(SCC(=O)c3ccccc3)nc(N3CCOCC3)c2CO1,–,–,–,–,–,–,
CCC(=O)Oc1oc(-c2ccccc2)nc1C=Nc1ccccc1OC,26,–,–,–,·,·,
CSc1nc(N2CCN(CCO)CC2)c2sc3nc(-c4ccco4)c4c(c3c2n1)CCC4,–,–,–,72,–,–,
COc1ccccc1C1CC(c2ccccc2)Nc2ncnn21 (stereo not drawn),–,–,–,–,–,–,
Cn1c(N2CCOCC2)nc(-c2ccccc2)c1-c1ccccc1,–,–,–,–,–,–,
